esBAF inh = SWI/SNF esBAF complex inhibition; mouse ES cells, Bmi1-luciferase knock-in reporter, 24 h; 100% = twice the neutral-well signal; reporter increase, % at 12.5 µM; 350,000 compounds, 2% hits; in the data active = activation above about 40%; inconclusive = no clear call, values can overlap the other calls;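 note: 0% = median of the plate's neutral control wells and 100% = double that signal; a rise in the Bmi1 reporter signal indicates esBAF inhibition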
Wnt act = activators of Wnt/beta-catenin signaling; activation, % at 9.35 µM; 300,000 compounds, 1.2% hits; Wnt/beta-catenin reporter cell assay, activator, plate reader; in the data active = activation above about 30%, passing the limit was not always enough; inconclusive = no clear call, values can overlap the other calls;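 note: 0% = neutral control wells and 100% = positive control wells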
MITF TRPM1 HTS = activators of MITF-driven TRPM1 promoter activity in SK-MEL-5 cells; SK-MEL-5 TRPM1-promoter luciferase, 24 h; % of positive control, neutral wells = 0; activation, % at 12.5 µM; 300,000 compounds, 0.75% hits;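 active = mean activation of at least 80% with every replicate also reaching 80%; inconclusive = mean reaches 80% but some replicate falls short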;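 note: 0% = neutral control wells and 100% = parthenolide positive control wells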
C2C12 statin = suppression of simvastatin myotoxicity; rescue of ATP level, % at 7.49 µM; C2C12 myotubes + simvastatin, ATP luminescence, 48 h; scaled: DMSO 0, geranylgeraniol control 100; 330,000 compounds, 0.78% hits;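 active = mean ATP rescue above about 67%, or every replicate alone reaching that limit, limit read from the data, passing the limit was not always enough; inconclusive = no clear call, values can overlap the other calls; inactive = mean under the limit and some replicate under it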;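 note: myotubes were challenged with 10 µM simvastatin during compound exposure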
An asterisk follows results filed as active; ? = inconclusive; · = no result shown. Sampled rows, rich in hits. Any-hit rate of the full collection: about 3%.

SMILES	esBAF inh	Wnt act	MITF TRPM1 HTS	C2C12 statin
COc1cccc(-n2nnnc2SCC(=O)NCCc2ccc(OC)c(OC)c2)c1	·	-1	11	·
COc1ccc(-n2c(SCC(=O)Nc3ccc4c(c3)OCO4)nc3ccccc3c2=O)cc1	-2	·	-9	118*
CCOC(=O)C1(Cc2ccccc2Cl)CCN(C(=O)c2cnccn2)CC1	67*	12	79	2
CC(=NNc1ccc([N+](=O)[O-])cn1)c1ccccc1	88*	6	92*	-3
CC(=O)NC12CC3CC(C1)CC(C(=O)Nc1nc4ccc(F)cc4s1)(C3)C2	45*	6	5	-9
COc1ccccc1C1CC(c2cccs2)=Nc2ccccc2S1 (stereo unspecified)	53*	41*	3	20
O=C(Nc1ccc(F)cc1)c1ccccc1	81*	-6	104*	-6
CS(=O)(=O)Nc1ccc2c(c1)[C@@H]1C[C@H](CC(=O)N3CCOCC3)O[C@@H](CO)[C@@H]1O2	-3	·	·	0
CC(C)(C)c1ccc(NC(=O)c2ccccc2)c([N+](=O)[O-])c1	13	75*	60	-16
O=C(Nc1cc(Cl)ccc1O)c1cc(-c2ccco2)on1	67*	30	74	7
COc1ccc(NC(=O)c2ccc(OCC3CCCO3)cc2)cc1OC (stereo unspecified)	51*	11	38	25
C[C@@H]1CCCCO[C@@H](CN(C)Cc2ccc(C(=O)O)cc2)[C@@H](C)CN([C@@H](C)CO)C(=O)c2cc(NS(=O)(=O)c3ccccc3)ccc2O1	0	·	·	-38
O=C(/C=C/NNC(=O)c1ccc(Cl)cc1)c1ccccc1	·	0	-15	·
O=C(Nc1sc2c(c1C(=O)O)CCC2)c1cccs1	46*	·	-1	-7
COc1ccc(N=Cc2sc(O)c3ccccc23)cc1	82*	34*	28	180*
CCn1c(SC(C)C)nnc1-c1cc(-c2ccccc2)sc1N	68*	16	·	-30
CC1(C(=O)NS(=O)(=O)c2cccc(C#N)c2)CCN1C(=O)C1CCCCC1 (stereo unspecified)	0	35*	·	5
CCOc1cc(/C=N/NC(=O)c2ccccn2)ccc1OC(=O)c1cccs1	18	7	15	-10
Cc1noc(C)c1NC(=O)N(C)C[C@H]1Oc2ccc(NC(=O)Nc3ccc(F)cc3)cc2CC(=O)N([C@@H](C)CO)C[C@H]1C	-1	·	·	3
CO[C@@H]1CN(C)C(=O)c2cc(NS(=O)(=O)Cc3ccccc3)ccc2OC[C@@H](C)N(Cc2nccs2)C[C@H]1C	3	·	·	-4
CO[C@@H]1CN(C)C(=O)c2ccc(NC(C)=O)cc2OC[C@@H](C)N(C(=O)c2ccccc2F)C[C@H]1C	6	·	·	0
COc1ccc(C(=O)NC2=NCCS2)cc1	18	36*	63	-5
O=C(N[C@@H]1CC[C@@H](CCn2cc(C3(O)CCCC3)nn2)O[C@@H]1CO)C1CCCCC1	-4	·	·	2
C[C@H](CO)N1C[C@H](C)[C@H](CN(C)S(=O)(=O)c2ccc(F)cc2)Oc2c(NC(=O)C3CCOCC3)cccc2C1=O	-7	·	·	-5
COc1cccc(OC)c1C(=O)Nc1ccc2c3c(cccc13)CC2	4	·	23	16
SMILES	esBAF inh	Wnt act	MITF TRPM1 HTS	C2C12 statin
COc1cccc2cc(-c3cn4ccc(C)cc4n3)c(=O)oc12	105*	·	73	-10
Cc1ccc2cc3cc(C(=O)NC4CC4)oc3nc2c1	45*	31*	57	-17
C[C@@H]1CCCCO[C@@H](CN(C)S(=O)(=O)c2cn(C)cn2)[C@H](C)CN([C@@H](C)CO)C(=O)c2cc(NC(=O)Nc3cccc4ccccc34)ccc2O1	0	·	·	·
C[C@H](CO)N1C[C@H](C)[C@H](CN(C)C(=O)Nc2ccccc2)Oc2ncc(Br)cc2C1=O	4	·	·	-1
COc1cc2cnc(-c3ccccc3)cc2cc1OC	33	4	13	13
O=C(COC(=O)CC1CC2CCC1C2)Nc1ccccc1Cl (stereo unspecified)	-5	0	9	-7
Cc1ccc(CNC(=O)CCn2cc(-c3ccc(C)cc3)nc2-c2ccncc2)cc1	0	-1	5	-2
Cc1ccc(CC(=S)N2CCOCC2)cc1	-1	-2	-3	124*
O=C(/C=C/Nc1ccc(Br)cc1F)c1ccccc1	·	-9	-26	·
O=C(CNC(=O)c1ccc2ccccc2c1)NC1CCCCC1	21	13	11	-5
C[C@@H]1CN([C@@H](C)CO)C(=O)c2cccc(NS(=O)(=O)c3cccs3)c2O[C@H]1CN(C)CC1CCCCC1	1	·	·	12
C=CCn1c(=O)c(C(=O)Nc2ccccc2S(N)(=O)=O)c(O)c2ccccc21	65*	7	72	1
COc1ccccc1-c1noc(-c2cc(OC)c(OC)c(OC)c2)n1	4	·	·	-10
Fc1cccc2sc(Nc3nc4cc5c(cc4s3)OCCO5)nc12	·	18	19	·
O=C(C[C@H]1C[C@H]2c3cc(NC(=O)Nc4ccccc4F)ccc3O[C@H]2[C@@H](CO)O1)NCCc1ccccc1	-4	·	·	1
Cc1cc(C)n(-c2nc(NC(C)(C)C)nc(NC(C)(C)C)n2)n1	·	·	-17	·
CC(C)NC(=O)N(C)C[C@@H]1Oc2cc(C#CC(C)(C)O)ccc2S(=O)(=O)N([C@H](C)CO)C[C@H]1C	0	·	·	1
Cc1cc(C)n2nc(Nc3ccccc3)cc2n1	33	·	12	-2
O=S(=O)(c1cccs1)N1CCCc2cccc(O)c21	45*	48*	95*	-2
Cc1ccc(NC(=O)Nc2cccc(C)n2)cc1	4	40*	76	-3
Cc1cccc(NC(=O)c2ccc(C(=O)c3ccccc3)cc2)n1	-16	22	72	5
O=C(O)COc1ccc2c3c(c(=O)oc2c1)CCC3	-2	-2	1	117*
COc1cc(/C=N/OCC(=O)NC2CCCCC2)ccc1OCc1ccccc1	·	18	12	·
O=C(NC1CCCCC1)C(c1cccs1)N(C(=O)c1ccco1)c1ccc2c(c1)OCCO2 (stereo unspecified)	78*	0	-1	·
Nc1ccc(N=Nc2ccccc2)c(N)n1	30	13	94*	-7
SMILES	esBAF inh	Wnt act	MITF TRPM1 HTS	C2C12 statin
Cc1cc(Nc2ccc(F)c(F)c2)nc(-c2ccccc2O)n1	2	-2	11	-29
CN1C(=O)c2cc(NC(=O)C3CCOCC3)ccc2OC[C@H]2O[C@@H](CC(=O)NC3CCCC3)CC[C@H]21	1	·	·	-7
O=C(CN(c1ccc(F)cc1)S(=O)(=O)c1ccccc1)NCc1ccco1	-6	0	·	103*
O=c1[nH]c(-c2ccc(O)cc2)nc2scc(-c3cccs3)c12	61*	-3	114*	-18
Cc1ccc(OCC(=O)NCC(=O)Nc2ccc(F)cc2)c([N+](=O)[O-])n1	-3	-1	7	-3
COc1cccc2sc(Nc3nnc(-c4cccs4)o3)nc12	-14	59*	·	-3
Cc1ccccc1/C=N/NC(=O)c1sccc1C	·	80*	79	·

Assay outcomes as filed in PubChem.
